Data taken from PubChem BioAssay AID1159580 (chemical genetic matrix, 2015).
Hit rate of the full screen: of about 5,500 compounds, about 2,000 (36%) were called active. Another 18% or so got no clear call; they are omitted. No stated cut-off is given here; in the data, active means normalized growth mostly below about 0.91 (no sharp cut-off); inconclusive means no clear call, values can overlap the other calls; inactive means mostly above about 0.92. This is one part of the list.

Experiment: chemical genetic growth profiling, strain panel (AID 1159580);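 further: tested at 20 µM; growth read once vehicle control cultures reached saturation at 30 °C; 1 = growth at the plate median or of vehicle wells; lower values mean less growth of the strain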
Settings: growth OD

Measured: normalized growth

CCOC(=O)[C@H](CCc1ccccc1)N[C@@H](C)C(=O)N1Cc2ccccc2C[C@H]1C(=O)O
inactive: S. cerevisiae deletion strains, locus YJR043C, strain POL32, hits give low values 1.02 | S. cerevisiae deletion strains, locus YJR066W, strain TOR1, hits give low values 0.98 | S. cerevisiae deletion strains, locus YKL009W, strain mrt4, hits give low values 0.994 | S. cerevisiae deletion strains, locus YKL068W, hits give low values 1 | S. cerevisiae deletion strains, locus YKL085W, strain MDH1 (second series), hits give low values 1.01 | S. cerevisiae deletion strains, locus YKL085W, strain MDH1, hits give low values 1.01 | S. cerevisiae deletion strains, locus YKL160W, strain elf1, hits give low values 0.975 | S. cerevisiae deletion strains, locus YKL190W, strain CNB1, hits give low values 1.01 | S. cerevisiae deletion strains, locus YKR001C, strain vps1, hits give low values 0.986 | S. cerevisiae deletion strains, locus YKR026C, strain gcn3, hits give low values 0.994 | S. cerevisiae deletion strains, locus YKR091W, strain srl3, hits give low values 1 | S. cerevisiae deletion strains, locus YLL001W, strain dnm1, hits give low values 0.998 | S. cerevisiae deletion strains, locus YLL026W, hits give low values 1.01 | S. cerevisiae deletion strains, locus YLL041C, strain sdh2, hits give low values 0.998 | S. cerevisiae deletion strains, locus YLR027C, strain aat2, hits give low values 0.994 | S. cerevisiae deletion strains, locus YLR039C, strain RIC1, hits give low values 1.05 | S. cerevisiae deletion strains, locus YLR058C, strain SHM2, hits give low values 1.01 | S. cerevisiae deletion strains, locus YLR102C, strain apc9, hits give low values 1.01 | S. cerevisiae deletion strains, locus YLR113W, strain HOG1, hits give low values 0.963 | S. cerevisiae deletion strains, locus YLR221C, strain rsa3, hits give low values 1.02 | S. cerevisiae deletion strains, locus YLR258W, strain gsy2, hits give low values 0.999 | S. cerevisiae deletion strains, locus YLR262C, strain YPT6 (second series), hits give low values 0.995 | S. cerevisiae deletion strains, locus YLR262C, strain YPT6, hits give low values 1.07 | S. cerevisiae deletion strains, locus YLR268W, strain sec22, hits give low values 1 | S. cerevisiae deletion strains, locus YLR320W, strain mms22, hits give low values 0.996 | S. cerevisiae deletion strains, locus YLR330W, strain CHS5, hits give low values 1 | S. cerevisiae deletion strains, locus YLR342W, strain FKS1 (second series), hits give low values 1.02 | S. cerevisiae deletion strains, locus YLR342W, strain FKS1, hits give low values 1.02 | S. cerevisiae deletion strains, locus YLR357W, strain rsc2, hits give low values 0.975 | S. cerevisiae deletion strains, locus YLR370C, strain arc18, hits give low values 0.985 | S. cerevisiae deletion strains, locus YLR371W, strain rom2, hits give low values 1.01 | S. cerevisiae deletion strains, locus YLR384C, strain iki3, hits give low values 1.01 | S. cerevisiae deletion strains, locus YLR418C, strain cdc73, hits give low values 1 | S. cerevisiae deletion strains, locus YML016C, strain PPZ1, hits give low values 1 | S. cerevisiae deletion strains, locus YML032C, strain rad52, hits give low values 1 | S. cerevisiae deletion strains, locus YML120C, strain ndi1, hits give low values 0.996 | S. cerevisiae deletion strains, locus YML124C, strain tub3, hits give low values 1.01 | S. cerevisiae deletion strains, locus YMR058W, strain fet3, hits give low values 1.01 | S. cerevisiae deletion strains, locus YMR078C, strain ctf18, hits give low values 1 | S. cerevisiae deletion strains, locus YMR125W, strain sto1, hits give low values 0.989 | S. cerevisiae deletion strains, locus YMR129W, hits give low values 0.989 | S. cerevisiae deletion strains, locus YMR205C, strain PFK2, hits give low values 1 | S. cerevisiae deletion strains, locus YMR223W, strain ubp8, hits give low values 1.02 | S. cerevisiae deletion strains, locus YMR231W, strain pep5, hits give low values 0.999 | S. cerevisiae deletion strains, locus YMR307W, strain GAS1, hits give low values 0.979 | S. cerevisiae deletion strains, locus YNL067W, strain RPL9B, hits give low values 0.995 | S. cerevisiae deletion strains, locus YNL071W, strain lat1, hits give low values 0.998 | S. cerevisiae deletion strains, locus YNL183C, strain NPR1, hits give low values 0.949 | S. cerevisiae deletion strains, locus YNL209W, strain ssb2, hits give low values 0.994 | S. cerevisiae deletion strains, locus YNL233W, strain BNI4, hits give low values 0.994 | S. cerevisiae deletion strains, locus YNL248C, strain rpa49, hits give low values 0.957 | S. cerevisiae deletion strains, locus YNL250W, strain rad50, hits give low values 1.01 | S. cerevisiae deletion strains, locus YNL271C, strain bni1, hits give low values 1.02 | S. cerevisiae deletion strains, locus YNL298W, strain CLA4, hits give low values 1.01 | S. cerevisiae deletion strains, locus YNL307C, strain MCK1, hits give low values 1.02 | S. cerevisiae deletion strains, locus YNL322C, strain KRE1 (second series), hits give low values 0.996 | S. cerevisiae deletion strains, locus YNL322C, strain KRE1, hits give low values 1.01 | S. cerevisiae deletion strains, locus YNR049C, strain mso1, hits give low values 1 | S. cerevisiae deletion strains, locus YNR052C, strain pop2, hits give low values 1.01 | S. cerevisiae deletion strains, locus YOL006C, strain TOP1, hits give low values 0.987 | S. cerevisiae deletion strains, locus YOL012C, strain htz1 1.52 | S. cerevisiae deletion strains, locus YOL147C, strain pex11, hits give low values 1.01 | S. cerevisiae deletion strains, locus YOR001W, strain rrp6, hits give low values 1.01 | S. cerevisiae deletion strains, locus YOR061W, strain CKA2, hits give low values 1.01 | S. cerevisiae deletion strains, locus YOR069W, strain VPS5, hits give low values 1 | S. cerevisiae deletion strains, locus YOR070C, strain gyp1, hits give low values 1.01 | S. cerevisiae deletion strains, locus YOR080W, strain dia2, hits give low values 1.01 | S. cerevisiae deletion strains, locus YOR083W, strain WHI5, hits give low values 0.963 | S. cerevisiae deletion strains, locus YOR106W, strain vam3, hits give low values 0.989 | S. cerevisiae deletion strains, locus YOR136W, strain idh2, hits give low values 1.01 | S. cerevisiae deletion strains, locus YOR144C, strain elg1, hits give low values 1.01 | S. cerevisiae deletion strains, locus YOR184W, strain ser1, hits give low values 1 | S. cerevisiae deletion strains, locus YOR231W, strain MKK1, hits give low values 0.974 | S. cerevisiae deletion strains, locus YOR265W, strain rbl2, hits give low values 1.02 | S. cerevisiae deletion strains, locus YOR270C, strain vph1, hits give low values 0.853 | S. cerevisiae deletion strains, locus YOR290C, strain snf2, hits give low values 0.972 | S. cerevisiae deletion strains, locus YOR316C, strain cot1, hits give low values 1.02 | S. cerevisiae deletion strains, locus YPL051W, strain arl3, hits give low values 0.995 | S. cerevisiae deletion strains, locus YPL078C, strain atp4, hits give low values 0.98 | S. cerevisiae deletion strains, locus YPL106C, strain sse1, hits give low values 1 | S. cerevisiae deletion strains, locus YPL240C, strain hsp82, hits give low values 1.02 | S. cerevisiae deletion strains, locus YPL241C, strain CIN2, hits give low values 1.01 | S. cerevisiae deletion strains, locus YPL256C, strain CLN2, hits give low values 0.962 | S. cerevisiae deletion strains, locus YPR119W, strain clb2, hits give low values 1 | S. cerevisiae deletion strains, locus YPR141C, strain kar3, hits give low values 1.01 | S. cerevisiae deletion strains, locus YPR163C, strain tif3, hits give low values 1.01 | S. cerevisiae deletion strains, locus YPR167C, strain met16, hits give low values 1.01 | S. cerevisiae deletion strains, strain wtn01, hits give low values 1 | S. cerevisiae strains, strain wild type, hits give low values 1.01
